{"source": "ChEMBL document CHEMBL3988442", "about": "“University of Dundee, Small-Polar-MMV Screening Library” (2021)", "data": [{"target": "T1, Aspartate--tRNA(Asp/Asn) ligase (Mycobacterium tuberculosis (strain ATCC 25618 / H37Rv)) (UniProt P9WFW3)", "T1 sequence (whole entry)": "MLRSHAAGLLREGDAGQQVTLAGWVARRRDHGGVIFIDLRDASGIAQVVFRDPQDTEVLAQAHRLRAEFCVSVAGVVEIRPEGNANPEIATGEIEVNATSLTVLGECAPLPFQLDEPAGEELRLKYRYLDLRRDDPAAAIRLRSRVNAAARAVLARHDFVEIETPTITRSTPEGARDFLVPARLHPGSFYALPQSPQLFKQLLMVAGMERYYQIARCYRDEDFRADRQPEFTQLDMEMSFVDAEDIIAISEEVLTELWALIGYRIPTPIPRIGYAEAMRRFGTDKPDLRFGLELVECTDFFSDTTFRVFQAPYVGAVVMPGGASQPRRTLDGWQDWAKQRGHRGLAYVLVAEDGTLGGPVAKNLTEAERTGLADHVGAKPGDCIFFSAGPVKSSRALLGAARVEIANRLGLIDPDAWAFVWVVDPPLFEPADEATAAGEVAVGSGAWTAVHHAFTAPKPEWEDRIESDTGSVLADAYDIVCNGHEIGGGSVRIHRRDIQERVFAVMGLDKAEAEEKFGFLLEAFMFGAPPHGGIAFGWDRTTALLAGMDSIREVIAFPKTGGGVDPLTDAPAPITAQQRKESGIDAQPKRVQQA", "assay": "Assay for Asp RNA synthetase-1 from Mycobacterium tuberculosis", "assay_type": "functional", "design": "scale not given: in the data most compounds retested in dose-response had high values", "settings": "30 µM", "units": {"Percent Effect": "%"}, "values": [{"smiles": "Cc1cc(=O)n(CC(=O)NCCC(C)C)c(-c2cccc(Cl)c2)n1", "Percent Effect": 12.2}, {"smiles": "CCn1cnnc1CNC(=O)NC(C)C(C)C", "note": "(stereo not given)", "Percent Effect": -2.43}, {"smiles": "CC(C)CC(=O)N1C[C@@H]2CCN(c3ncccn3)C[C@@H]2C1", "Percent Effect": 4.21}, {"smiles": "Cc1cnc(N)c(C(=O)C2CCN(C(=O)c3ccccc3F)CC2)c1", "Percent Effect": -1.9}, {"smiles": "COc1ccc(NC(=O)CNc2ccc(Br)cc2F)cc1", "Percent Effect": 1.68}, {"smiles": "Cc1[nH]/c(=N\\C(=O)c2csc(NC3CC3)n2)sc1C", "Percent Effect": -4.09}, {"smiles": "CC(=O)N(Cc1ncc(C)o1)C1CCN(CCCc2cnn(C)c2)C1", "note": "(stereo not given)", "Percent Effect": 6.13}, {"smiles": "CCN1CCC2(C=C(C(=O)NC3CC3)c3ccccc32)CC1", "Percent Effect": -0.796}, {"smiles": "CN(Cc1ccsc1)C(=O)CN1CCCC1Cn1cccn1", "note": "(stereo not given)", "Percent Effect": 2.25}, {"smiles": "Cc1ccc(NC(=O)N2CCC(NC(=O)c3ccc(C)o3)CC2)cc1", "Percent Effect": -0.605}, {"smiles": "Cc1cccc(CNCc2c(C)nn(C)c2N2CCOCC2)n1", "Percent Effect": 3.77}, {"smiles": "CCCN(C(=O)c1ccccn1)c1nc2c(s1)CCc1c-2cnn1C", "Percent Effect": 55.9}, {"smiles": "CN(C)C(=O)[C@@H]1CCO[C@@H]2CCN(Cc3ccc4c(c3)OCO4)C[C@@H]21", "Percent Effect": -0.534}, {"smiles": "Cc1cc(NC(=O)C(c2cccc(F)c2)N2CCOCC2)ccn1", "note": "(stereo not given)", "Percent Effect": 5}, {"smiles": "Fc1ccccc1-c1noc2c1CN(CC1CC1)CC2", "Percent Effect": -1.29}, {"smiles": "Cc1cnn(CC2CCCN2Cc2nc3ccccc3n2C)c1", "note": "(stereo not given)", "Percent Effect": 3.43}, {"smiles": "CCn1nc(C)c2nc(C(C)C)nc(NCCCO)c21", "Percent Effect": 3.48}, {"smiles": "O=C(NCc1ccco1)[C@@]12CCO[C@@H]1CCN(CCN1CCCC1)C2", "Percent Effect": 1.05}, {"smiles": "CCN(CC)S(=O)(=O)N1CCCC(c2ccc(C(=O)O)cc2)C1", "note": "(stereo not given)", "Percent Effect": -0.279}, {"smiles": "CCc1nc(CCNC(=O)C2CCOC2)sc1C", "note": "(stereo not given)", "Percent Effect": -2.83}, {"smiles": "CC(=O)N1CCC2(CCCN(C(=O)c3ccccc3)C2)C1", "note": "(stereo not given)", "Percent Effect": -1.28}, {"smiles": "CC(=O)N1CCC2(CC1)CC[C@@]1(C(=O)N(C)C)CN(S(C)(=O)=O)C[C@@H]21", "Percent Effect": -1.99}, {"smiles": "COCCN1CCN(Cc2noc(C3CC3)n2)CC1C", "note": "(stereo not given)", "Percent Effect": -6.85}, {"smiles": "COc1ncnc2c1CCN(c1cc(C(F)(F)F)ncn1)CC2", "Percent Effect": 3.67}, {"smiles": "CC(O)CN1CCN(C(=O)CN(C)c2cnccn2)CC1", "note": "(stereo not given)", "Percent Effect": 4}, {"smiles": "Cc1noc(C2CCN(Cc3cc(=O)n(C)c(=O)n3C)CC2)n1", "Percent Effect": -4.37}, {"smiles": "Cc1nn(C)c(N(C)C)c1CNCc1cccnc1-n1cncn1", "Percent Effect": -4.35}, {"smiles": "CC(Cn1ccnc1)NC(=O)N1CCN(Cc2cccnc2)CC1", "note": "(stereo not given)", "Percent Effect": 0.189}, {"smiles": "CCOc1cc(CN(C)CCOC)ccc1OC(F)F", "Percent Effect": -3.33}, {"smiles": "CC(NC(=O)COc1ccc(F)cc1)c1nnc2n1CCCCC2", "note": "(stereo not given)", "Percent Effect": 8.46}, {"smiles": "COCCO[C@@H]1CCN(Cc2csc(C)n2)[C@H]1Cc1ccccc1", "Percent Effect": 3.03}, {"smiles": "COCCCNC(=O)CN(C)C(=O)c1cc(C)sc1C", "Percent Effect": -2.19}, {"smiles": "COc1cc(N2C[C@H]3OCC[C@H]3[C@H](C(=O)NC3CC3)C2)ncn1", "Percent Effect": 3.81}, {"smiles": "CS(=O)(=O)N1CC[C@H]2C[C@@H](C(=O)N3CCOCC3)O[C@@H]2C1", "Percent Effect": 2.65}, {"smiles": "CC(C)n1ccnc1C1CCN(C(=O)c2cc[nH]n2)CC1", "Percent Effect": -0.496}, {"smiles": "CC(C)Oc1ncnc2c1CCN(Cc1cccs1)CC2", "Percent Effect": 1.14}, {"smiles": "COCc1c(C(=O)O)nnn1Cc1cccc(C(F)(F)F)c1", "Percent Effect": -5.23}, {"smiles": "O=C(Nc1cc(C(F)(F)F)c[nH]c1=O)N1CCCSCC1", "Percent Effect": 5.77}, {"smiles": "COc1ccccc1S(=O)(=O)N1CCC(Oc2cccnn2)CC1", "Percent Effect": -2.24}, {"smiles": "O=C(NC1CC1)c1ccc2ccc(N3CCN(CC4CC4)CC3)n2c1", "Percent Effect": -1.8}]}]}
